Experimental data as given in PubChem BioAssay AID1259349 (Broad Institute, 2017).
In all, about 17,000 compounds went through this assay and about 1,100 (6.5%) were called active. For the sample, actives were picked, then their nearest neighbours and some compounds at random. Values without a mark were called inactive.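 Rule for the calls: active = z-score of -3 or lower, meaning strong loss of probe binding signal; inactive = the rest.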

What follows are compounds tested against Insulin-degrading enzyme (Homo sapiens) (UniProt P14735) (assay: exo-site inhibitors of human IDE, primary screen, biochemical, fluorescence anisotropy, probe displacement (AID 1259349;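 note: His-tagged human IDE residues 42-1019 made in E. coli with 30 nM FL-6b probe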)). Details: purified IDE, FL-6b probe fluorescence polarization; at 20 µM; active compounds read low.
Insulin-degrading enzyme (Homo sapiens), sequence (P14735 42-1019 limits assumed): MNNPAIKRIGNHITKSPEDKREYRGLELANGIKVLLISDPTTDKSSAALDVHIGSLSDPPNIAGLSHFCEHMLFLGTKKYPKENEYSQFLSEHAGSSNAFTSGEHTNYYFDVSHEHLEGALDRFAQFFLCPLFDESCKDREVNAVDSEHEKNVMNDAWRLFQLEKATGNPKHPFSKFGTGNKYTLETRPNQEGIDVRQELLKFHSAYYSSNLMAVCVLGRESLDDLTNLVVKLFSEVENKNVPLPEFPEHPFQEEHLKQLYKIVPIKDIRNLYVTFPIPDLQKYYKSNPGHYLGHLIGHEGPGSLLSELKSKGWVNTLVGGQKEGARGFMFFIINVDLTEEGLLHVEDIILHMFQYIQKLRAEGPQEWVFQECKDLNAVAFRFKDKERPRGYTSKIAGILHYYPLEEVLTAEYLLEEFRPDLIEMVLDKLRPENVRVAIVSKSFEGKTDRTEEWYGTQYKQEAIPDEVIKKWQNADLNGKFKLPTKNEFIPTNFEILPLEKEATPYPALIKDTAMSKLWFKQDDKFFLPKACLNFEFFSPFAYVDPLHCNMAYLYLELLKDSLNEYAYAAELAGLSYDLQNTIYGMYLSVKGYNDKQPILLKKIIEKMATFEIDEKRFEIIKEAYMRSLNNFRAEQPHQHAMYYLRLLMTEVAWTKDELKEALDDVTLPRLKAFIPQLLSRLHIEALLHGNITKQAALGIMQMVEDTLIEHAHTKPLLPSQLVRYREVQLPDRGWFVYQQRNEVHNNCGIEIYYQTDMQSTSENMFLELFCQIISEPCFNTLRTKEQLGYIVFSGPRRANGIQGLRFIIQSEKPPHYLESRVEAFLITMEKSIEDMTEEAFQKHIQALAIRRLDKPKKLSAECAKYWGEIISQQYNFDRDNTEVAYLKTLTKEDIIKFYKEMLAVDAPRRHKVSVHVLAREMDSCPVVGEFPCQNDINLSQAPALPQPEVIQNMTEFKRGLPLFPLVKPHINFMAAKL

Row | Structure (SMILES) | z-score
1 | N#C[C@@H]1N[C@@H](CO)[C@@H]1c1ccc(C#Cc2ccccc2F)cc1 | -3.8 (active)
2 | CC(C)NC(=O)N1CCCCN2[C@@H](CO)[C@@H](c3ccc(C#Cc4ccccc4)cc3)[C@@H]2C1 | -8.05 (active)
3 | COc1cccc(-c2ccc([C@@H]3[C@@H](CO)N(C(=O)c4ccccn4)[C@H]3C#N)cc2)c1 | -6.41 (active)
4 | CCCN1C[C@@H](C)[C@@H](OC)CN(C)C(=O)c2cc(NC(=O)C3CCC3)ccc2OC[C@H]1C | -0.201
5 | O=C(C1CCCC1)N1CC(=O)N2[C@H](CO)[C@H](c3ccc(Br)cc3)[C@@H]2C1 | 1.85
6 | N#C[C@@H]1[C@H](c2ccccc2-c2ccccc2F)[C@@H](CO)N1C(=O)c1ccccn1 | -0.079
7 | Cc1cccc(-c2ccc([C@H]3[C@H](CO)N4CCCCN(S(=O)(=O)c5cn(C)cn5)C[C@@H]34)cc2)c1 | -4.09 (active)
8 | O=C(c1cnccn1)N1CC(=O)N2[C@H](C1)[C@@H](c1ccc(C#CC3CCCCC3)cc1)[C@@H]2CO | 4.43
9 | CN(C)C(=O)c1cccc(-c2ccc([C@H]3[C@H](CO)N4C(=O)CN(C(=O)Cc5ccccc5)C[C@@H]34)cc2)c1 | 3.83
10 | O=C(c1cccc(F)c1)N1CCCCN2[C@H](CO)[C@@H](c3ccc(-c4cncnc4)cc3)[C@H]2C1 | 1.13
11 | N#C[C@H]1N[C@H](CO)[C@@H]1c1ccc(C#Cc2ccccc2F)cc1 | 0.0442
12 | C[C@@H]1CN([C@H](C)CO)C(=O)c2c(c3ccccc3n2C)-c2ccccc2CO[C@H]1CN(C)C(=O)[C@@H](Cc1ccccc1)N(C)C | -1.45
13 | CCCC#Cc1ccc([C@H]2[C@H]3CN(Cc4cncnc4)CCCCN3[C@H]2CO)cc1 | 1.82
14 | O=C(Nc1ccc(F)cc1)N1CCCCN2[C@H](CO)[C@H](c3ccc(C#Cc4ccccc4)cc3)[C@H]2C1 | -0.00774
15 | CCC(=O)N1CCCCN2[C@H](C1)[C@@H](c1ccc(/C=C/c3ccccc3)cc1)[C@@H]2CO | -7.21 (active)
16 | CCCC#Cc1ccc([C@@H]2[C@@H](CO)N3C(=O)CN(C(=O)c4ccncc4)C[C@@H]23)cc1 | 1.2
17 | N#C[C@H]1[C@@H](c2ccccc2C2=CCCCC2)[C@H](CO)N1C(=O)c1ccccn1 | 0.206
18 | N#C[C@@H]1N[C@H](CO)[C@@H]1c1ccc(/C=C/c2ccccc2)cc1 | 0.0442
